Screening results deposited in PubChem BioAssay by National Center for Advancing Translational Sciences (NCATS).
Sampled rows, rich in hits. Any-hit rate of the full collection: about 8%.
Coupling enz – qHTS Assay for Inhibitors of Fructose-1,6-bisphosphate Aldolase from Giardia Lamblia: Coupling assay counterscreen; AID 2472, 2010; activity change, negative = inhibition, % at 58.2 µM, hits read low; 290,000 tested, 0.67% active; coupling enzyme system counterscreen, AmpLite Red fluorescence; in the data active means activity change below about -30%
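Coupling enzymes only (glyceraldehyde-3-phosphate) + compound, at 57.5 uM final, 10 min RT; add substrate/coupling/AmpLite Red mix, 20 min RT; fluorescence ex 525/em 598 nm. Actives flag coupling-system interference.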
TSHR antag – Antagonists of the Thyroid Stimulating Hormone Receptor: HTS campaign. Thyrotropin receptor (Homo sapiens), P16473. TSHR-expressing cells, TSH-stimulated cAMP HTRF, 2 h; stronger effect = lower value. 330,000 tested, 0.2% active. activity change, negative = inhibition, % at 11.5 µM;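 active means activity change below a set negative limit, meaning inhibition stronger than a set level, cut at about -70% in these data; inconclusive means activity change between two set negative limits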
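Competitive HTRF cAMP read-out (cryptate anti-cAMP antibody, cAMP-d2; 30 min, room temperature) in freshly harvested TSHR cells. Compounds added before TSH at EC80 (4nM final), followed by 2 hours' incubation at 37 deg C.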
ELG1 repair inh – qHTS screen for small molecules that inhibit ELG1-dependent DNA repair in human embryonic kidney (HEK293T) cells expressing luciferase-tagged ELG1. AID 504467, 2011. Potency, µM (top dose mostly 46.1 µM), without a hit: at the highest dose activity change, negative = inhibition, actives largely listed as inhibitors. 330,000 tested, 2.3% active. HEK293T ELG1-luciferase reporter, luminescence, 16 h; DNA damage induced by 5-fluorouridine; further: potency means the concentration at half of the fitted maximal effect; nearly all actives have a fitted effect of over 55% in size
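Quantitative HTS, concentration-response format. 2,000 cells/well co-treated with 5-fluorouridine and compound, 16 hr in 5% CO2 at 37 °C; ONE-Glo luminescence read after 30 min.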
RORgamma inh – qHTS for inhibitors of ROR gamma transcriptional activity; Potency, µM (titrated, usually from 53.6 µM), inactives show at the top dose activity change, negative = inhibition, most hits filed as inhibitors; Nuclear receptor ROR-gamma (Mus musculus), P51450; AID 2551, 2010; 310,000 tested, 5.4% active; Drosophila S2 Gal4-RORgamma UAS-luciferase reporter, 20 h; further: potency means the concentration at half of the fitted maximal effect; nearly all actives have a fitted effect of over 60% in size
Target sequence (P51450 whole entry, looked up, the tested form may be a part): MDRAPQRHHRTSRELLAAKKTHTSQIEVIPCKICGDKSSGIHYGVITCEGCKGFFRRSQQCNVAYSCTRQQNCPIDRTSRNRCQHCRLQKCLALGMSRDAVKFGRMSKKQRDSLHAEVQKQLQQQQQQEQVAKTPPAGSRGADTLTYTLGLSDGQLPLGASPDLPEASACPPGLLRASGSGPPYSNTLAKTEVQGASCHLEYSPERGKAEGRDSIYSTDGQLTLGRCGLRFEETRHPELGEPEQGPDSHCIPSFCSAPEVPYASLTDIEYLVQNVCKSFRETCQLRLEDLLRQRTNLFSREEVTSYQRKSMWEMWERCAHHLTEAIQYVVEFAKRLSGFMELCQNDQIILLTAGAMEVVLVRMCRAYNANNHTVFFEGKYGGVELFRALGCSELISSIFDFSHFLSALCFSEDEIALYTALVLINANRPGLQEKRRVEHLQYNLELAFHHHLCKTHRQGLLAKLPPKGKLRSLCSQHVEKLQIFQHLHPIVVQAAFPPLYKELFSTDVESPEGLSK
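Luminescence from a UAS-regulated Photinus luciferase reporter in stably transfected Drosophila Schneider cells is measured; decreased signal marks ROR gamma inhibition. Fusion expression is induced by 700 uM copper sulfate for 20 hr.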
VP16 counter – VP16 counterscreen qHTS for inhibitors of ROR gamma transcriptional activity; Drosophila S2 Gal4-VP16 UAS-luciferase, luminescence, 20 h; Potency, µM (doses to about 53.6 µM), inactives show at the top dose activity, negative = inhibition, most hits filed as inhibitors; 310,000 tested, 3.5% active;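 further: Gal4-VP16 expression switched on by copper sulfate through the metallothionein promoter; potency means the concentration at half of the fitted maximal effect; nearly all actives have a fitted effect of over 50% in size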
* marks the source's active call; other numbers are inactive results; [ ] = dose if it differs, or a comment. Unless noted, the call rests on the fitted dose curve; in most records, active means well fitted curve in the direction sought with a large enough effect; inconclusive means small, poorly fitted or top-dose-only effect, or another doubt; inactive means no such curve, though single readings can be large; an effect the other way counts as inactive or inconclusive. On the % scale 0 is the no-effect control and ±100 the full control effect.

What do the screens show for `COc1ccc(-c2nnc(SCC(=O)Nc3ccccc3)n2C)cc1`?
Coupling enz: -1; TSHR antag: -6; ELG1 repair inh: 1%; RORgamma inh: -14%; VP16 counter: 3%

What do the screens show for `CCN1C(C)=C(C(=O)OC)C(c2ccccc2)N2C(=O)[C@](O)(C(=O)OC)C(c3ccccc3)C(C(C)=O)=C12` (stereo partly drawn)?
Coupling enz: 1; RORgamma inh: -29%[10 µM]; VP16 counter: 1%[10 µM]

How did O=S(=O)(c1ccccc1)[C@@]1(c2ccccc2)C[C@@H]2ON=C(c3cccc(-c4ccccc4)c3)[C@@H]2C1 do in these assays?
TSHR antag: 23; ELG1 repair inh: -5%

Results for O=C(O)c1ccccc1Nc1ccccc1C(=O)O ?
Coupling enz: 1; TSHR antag: 1; ELG1 repair inh: -2%; RORgamma inh: 7%; VP16 counter: -2%

Results for Cc1nc(NC(=O)CSc2nnc(-c3ccc4c(c3)OCO4)o2)c(Cl)cc1Cl ?
Coupling enz: 0; TSHR antag: 34; ELG1 repair inh: inconclusive; RORgamma inh: -43%; VP16 counter: 1%

Results for O=C(Nc1ccc(NC(=O)c2ccc3c(c2)OCCO3)cc1)c1ccccc1 ?
Coupling enz: 1; TSHR antag: 21; ELG1 repair inh: 22%; RORgamma inh: inconclusive; VP16 counter: -5%

How did CCOC(=O)c1[nH]cnc1C(=O)Nc1ccc(C)cc1 do in these assays?
Coupling enz: -1; TSHR antag: -11; ELG1 repair inh: 5%; RORgamma inh: 13µM*; VP16 counter: inconclusive

Results for COc1ccc(C(C(=O)NC2CCCC2)N(C(=O)CNC(=O)c2ccco2)c2cccnc2)cc1 (stereo not drawn) ?
Coupling enz: -1; TSHR antag: 2; ELG1 repair inh: 7%; RORgamma inh: -26%; VP16 counter: 0%

How did CSc1ccccc1NC(=O)CN(C)CC(=O)Nc1ccc(Cl)cc1F do in these assays?
Coupling enz: 0; TSHR antag: -19; ELG1 repair inh: inconclusive; RORgamma inh: 11µM*; VP16 counter: inconclusive

How did N#CCCCN1C(=O)C(=C(C#N)C#N)c2ccccc21 do in these assays?
Coupling enz: -35*; TSHR antag: -8; ELG1 repair inh: 0%; RORgamma inh: inconclusive; VP16 counter: inconclusive

Results for FC(F)(F)c1ccccc1NC(=S)NN1CCOCC1 ?
Coupling enz: -2; TSHR antag: 1; ELG1 repair inh: -6%; RORgamma inh: 0%; VP16 counter: inconclusive

Results for O=C(c1cc2cc([N+](=O)[O-])ccc2oc1=O)N1CCOCC1 ?
Coupling enz: 1; TSHR antag: -5; ELG1 repair inh: inconclusive; RORgamma inh: 5µM*; VP16 counter: inconclusive

What do the screens show for `O=C(Nc1nc(-c2cc3ccccc3o2)cs1)c1ccc(S(=O)(=O)N2CCCC2)cc1`?
Coupling enz: -8; TSHR antag: inconclusive; ELG1 repair inh: inconclusive; RORgamma inh: inconclusive; VP16 counter: 7.9µM*

What do the screens show for `CCOC(=O)N1CCN(C(=O)c2ccc3nc(SCc4ccc(F)cc4)n(C)c3c2)CC1`?
Coupling enz: 1; TSHR antag: -17; ELG1 repair inh: 13µM*; RORgamma inh: inconclusive; VP16 counter: -11%

How did C/C(=N\N=C\c1ccc(N(C)C)cc1)c1cccc([N+](=O)[O-])c1 do in these assays?
Coupling enz: 0; TSHR antag: -2; ELG1 repair inh: inconclusive; RORgamma inh: -3%; VP16 counter: -1%

What do the screens show for `O=C(NC(=S)NCC1CCCO1)c1cccs1` (stereo not drawn)?
Coupling enz: 0; TSHR antag: 7; ELG1 repair inh: inconclusive; RORgamma inh: 14µM*; VP16 counter: inconclusive

Results for C=C(C)CNC(=S)NN=C1c2ccccc2-c2ccccc21 ?
Coupling enz: 2; TSHR antag: -6; ELG1 repair inh: -12%; RORgamma inh: 3.2µM*; VP16 counter: inconclusive

Results for COc1cc2c(cc1OC)[C@@H]1C(=O)c3ccc4c(c3O[C@@H]1CO2)C=CC(C)(C)O4 ?
Coupling enz: 0; RORgamma inh: inconclusive
